# Reference: PubChem BioAssay (EPA / NIEHS)
# Several values for one entry are separate records, joined by “and”; a condition that tells them apart may be missing. Identical values can stand only once. Records with an inconclusive call do not appear. Some compounds were tested as several samples or in several runs, with calls that do not always agree. Activity calls are given as the source filed them. Rule for the calls, unless noted: active = hit-call score of the fitted dose curve at least 0.9, where 1 is the maximum; inconclusive = response in the unintended direction; inactive = score below 0.9.
# Assays:
# [1] = target: human Peroxisome Proliferator-activated Receptor alpha (PPARa), PPARA (gene 5465) (UniProt Q07869); experiment: ATG_PPARa_TRANS: Attagene TRANS-FACTORIAL HepG2 Assay for human Peroxisome Proliferator-activated Receptor alpha (PPARa) (AID 2283001);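 for AC50: potency for gain of reporter signal over DMSO so agonist or activator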
# human Peroxisome Proliferator-activated Receptor alpha (PPARa), PPARA (gene 5465), sequence (Q07869 whole entry, looked up, the tested form may be a part): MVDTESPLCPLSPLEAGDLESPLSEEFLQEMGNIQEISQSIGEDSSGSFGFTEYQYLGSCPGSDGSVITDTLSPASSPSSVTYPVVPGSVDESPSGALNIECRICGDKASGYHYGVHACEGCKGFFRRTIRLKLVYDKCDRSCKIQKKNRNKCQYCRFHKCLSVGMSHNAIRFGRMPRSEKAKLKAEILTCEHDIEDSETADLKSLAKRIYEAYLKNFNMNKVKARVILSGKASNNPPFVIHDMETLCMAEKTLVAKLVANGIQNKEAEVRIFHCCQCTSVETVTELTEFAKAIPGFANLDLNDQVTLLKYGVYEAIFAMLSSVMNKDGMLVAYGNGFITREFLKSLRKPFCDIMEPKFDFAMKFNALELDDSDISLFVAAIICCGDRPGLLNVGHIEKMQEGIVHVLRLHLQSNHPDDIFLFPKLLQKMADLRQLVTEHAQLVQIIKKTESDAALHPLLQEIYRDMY
# In short: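 Reporter transcripts quantified by RT-PCR plus capillary electrophoresis after 24 h treatment, fitted upward relative to DMSO. Cells: human HepG2 transiently carrying multiple GAL4-UAS reporter units driven by NR-Gal4 chimeras.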
# [2] = target: human Peroxisome Proliferator-activated Receptor delta (PPARd), PPARD (gene 5467) (UniProt Q03181); experiment: ATG_PPARd_TRANS: Attagene TRANS-FACTORIAL HepG2 Assay for human Peroxisome Proliferator-activated Receptor delta (PPARd) (AID 2283002)
# human Peroxisome Proliferator-activated Receptor delta (PPARd), PPARD (gene 5467), sequence (Q03181 whole entry, looked up, the tested form may be a part): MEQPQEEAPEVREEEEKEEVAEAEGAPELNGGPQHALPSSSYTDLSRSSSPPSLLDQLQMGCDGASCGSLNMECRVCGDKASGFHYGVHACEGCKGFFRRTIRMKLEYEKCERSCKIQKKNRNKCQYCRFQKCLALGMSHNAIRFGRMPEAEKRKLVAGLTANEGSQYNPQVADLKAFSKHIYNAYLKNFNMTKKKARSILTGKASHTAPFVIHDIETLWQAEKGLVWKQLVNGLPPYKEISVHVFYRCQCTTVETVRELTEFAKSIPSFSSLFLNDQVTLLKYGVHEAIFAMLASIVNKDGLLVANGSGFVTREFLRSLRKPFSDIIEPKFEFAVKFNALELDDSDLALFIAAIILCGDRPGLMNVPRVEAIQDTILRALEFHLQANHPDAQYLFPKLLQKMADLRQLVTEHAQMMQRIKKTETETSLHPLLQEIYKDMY
# In short: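 Transient HepG2 transfection (multiple GAL4-UAS RTUs, chimeric receptor-Gal4); 24 h dosing; total RNA → oligo(dT) RT → PCR → 6-FAM primer extension → HpaI cut → CE. Positive direction vs DMSO.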
# [3] = read-out: Intercellular Adhesion Molecule 1 (ICAM1), ICAM1 (gene 3383); experiment: BSK_3C_ICAM1: BioMAP Diversity Plus: 3C Assay for Intercellular Adhesion Molecule 1 (ICAM1) Biomarker Activity (AID 2283003; active = hit-call score of the fitted dose curve at least 0.9, where 1 is the maximum; inactive = score below 0.9); settings: primary human endothelial cells (HUVEC); actives raise or lower the signal
# In short: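 ELISA readout of ICAM1 in human umbilical vein endothelial cells in the 3C system, taken 24 h post-dose. Gain or loss of signal versus DMSO was fitted in both directions, with SRB total-protein staining run in parallel.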
# [4] = target: human Retinoic Acid Receptor beta (RARb), RARB (gene 5915) (UniProt P10826); experiment: ATG_RARb_TRANS: Attagene TRANS-FACTORIAL HepG2 Assay for human Retinoic Acid Receptor beta (AID 2283004)
# human Retinoic Acid Receptor beta (RARb), RARB (gene 5915), sequence (P10826 whole entry, looked up, the tested form may be a part): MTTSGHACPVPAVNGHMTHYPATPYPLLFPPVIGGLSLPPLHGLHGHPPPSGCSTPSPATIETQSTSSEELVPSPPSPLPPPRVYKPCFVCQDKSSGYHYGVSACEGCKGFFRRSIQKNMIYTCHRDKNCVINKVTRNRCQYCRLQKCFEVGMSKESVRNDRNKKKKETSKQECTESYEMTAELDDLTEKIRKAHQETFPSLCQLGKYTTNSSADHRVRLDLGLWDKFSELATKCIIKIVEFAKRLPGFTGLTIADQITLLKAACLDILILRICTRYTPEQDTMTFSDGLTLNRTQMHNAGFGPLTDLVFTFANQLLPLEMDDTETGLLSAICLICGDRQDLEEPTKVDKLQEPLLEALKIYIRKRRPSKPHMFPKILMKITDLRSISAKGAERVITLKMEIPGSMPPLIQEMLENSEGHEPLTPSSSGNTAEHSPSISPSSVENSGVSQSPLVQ
# In short: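 Readout is reporter mRNA induction: RNA reverse-transcribed, PCR-amplified, FAM-labelled, HpaI-cut and resolved by capillary electrophoresis. Transiently transfected HepG2 cells carrying exogenous NR–Gal4 chimeras were dosed for 24 h; activity fitted upward relative to DMSO.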
# [5] = BSK_3C_Proliferation: Cell Proliferation Assessment in the BioMAP Diversity Plus: 3C Assay (AID 2283006; active = hit-call score of the fitted dose curve at least 0.9, where 1 is the maximum; inactive = score below 0.9;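 for AC50: potency may reflect either rise or fall in cell number versus DMSO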); settings: primary human endothelial cells (HUVEC)
# In short: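 Proliferation as total protein: sulforhodamine B (0.1%) stain of TCA-fixed subconfluent human umbilical vein endothelial cells, absorbance 560 nm, 48 h after dosing. Activity fitted in both directions against DMSO baseline.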
# [6] = target: Peroxisome proliferator-activated receptor gamma (Homo sapiens) (UniProt P37231); experiment: ATG_PPARg_TRANS: Attagene TRANS-FACTORIAL HepG2 Assay for human Peroxisome Proliferator-activated Receptor-gamma (PPARg) (AID 2283007)
# Peroxisome proliferator-activated receptor gamma (Homo sapiens), sequence (P37231 whole entry, looked up, the tested form may be a part): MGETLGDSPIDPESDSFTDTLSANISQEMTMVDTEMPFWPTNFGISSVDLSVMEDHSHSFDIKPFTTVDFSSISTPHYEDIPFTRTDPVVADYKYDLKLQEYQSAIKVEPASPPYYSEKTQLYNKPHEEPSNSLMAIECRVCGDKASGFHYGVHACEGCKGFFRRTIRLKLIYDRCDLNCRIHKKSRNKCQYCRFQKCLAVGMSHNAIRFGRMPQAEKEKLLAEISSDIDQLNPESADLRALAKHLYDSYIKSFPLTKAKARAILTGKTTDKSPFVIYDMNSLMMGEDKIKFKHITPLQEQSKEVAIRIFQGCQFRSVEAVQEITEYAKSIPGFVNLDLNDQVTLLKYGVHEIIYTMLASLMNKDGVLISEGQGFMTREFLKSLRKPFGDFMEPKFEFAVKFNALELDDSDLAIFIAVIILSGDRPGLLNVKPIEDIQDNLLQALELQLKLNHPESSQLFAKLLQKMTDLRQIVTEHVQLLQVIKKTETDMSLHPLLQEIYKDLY
# In short: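 After 24 h of chemical exposure, transfected HepG2 cells carrying PPARγ-Gal4 chimera reporter constructs are lysed for RNA. Reporter transcripts are measured by RT-PCR and capillary electrophoresis with fluorescent labelling, and gain of signal is fitted versus DMSO.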
# [7] = target: Nuclear receptor subfamily 1 group I member 2 (Homo sapiens) (UniProt O75469); experiment: ATG_PXR_TRANS: Attagene TRANS-FACTORIAL HepG2 Assay for human Pregnane X Receptor (PXR) (AID 2283008)
# Nuclear receptor subfamily 1 group I member 2 (Homo sapiens), sequence (O75469 whole entry, looked up, the tested form may be a part): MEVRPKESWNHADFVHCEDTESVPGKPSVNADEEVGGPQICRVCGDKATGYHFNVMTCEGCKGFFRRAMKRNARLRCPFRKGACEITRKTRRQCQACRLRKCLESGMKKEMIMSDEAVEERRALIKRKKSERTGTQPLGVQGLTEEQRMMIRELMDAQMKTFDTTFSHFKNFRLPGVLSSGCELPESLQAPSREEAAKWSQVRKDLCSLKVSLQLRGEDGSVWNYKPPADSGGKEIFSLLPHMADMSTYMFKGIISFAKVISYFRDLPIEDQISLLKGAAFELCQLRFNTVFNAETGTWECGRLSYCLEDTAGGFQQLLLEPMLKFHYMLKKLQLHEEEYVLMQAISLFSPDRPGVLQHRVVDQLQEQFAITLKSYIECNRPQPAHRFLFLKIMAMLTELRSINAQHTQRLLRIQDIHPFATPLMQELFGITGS
# In short: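 Multiplexed TRANS reporter panel in HepG2; this component tracks PXR-Gal4-driven reporter mRNA after 24 h dosing, measured by RT-PCR with capillary electrophoresis fluorescence, fitted against DMSO.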
# [8] = target: human Retinoic Acid Receptor gamma (RARg), RARG (gene 5916) (UniProt P13631); experiment: ATG_RARg_TRANS: Attagene TRANS-FACTORIAL HepG2 Assay for human Retinoic Acid Receptor gamma (RARg) (AID 2283009)
# human Retinoic Acid Receptor gamma (RARg), RARG (gene 5916), sequence (P13631 whole entry, looked up, the tested form may be a part): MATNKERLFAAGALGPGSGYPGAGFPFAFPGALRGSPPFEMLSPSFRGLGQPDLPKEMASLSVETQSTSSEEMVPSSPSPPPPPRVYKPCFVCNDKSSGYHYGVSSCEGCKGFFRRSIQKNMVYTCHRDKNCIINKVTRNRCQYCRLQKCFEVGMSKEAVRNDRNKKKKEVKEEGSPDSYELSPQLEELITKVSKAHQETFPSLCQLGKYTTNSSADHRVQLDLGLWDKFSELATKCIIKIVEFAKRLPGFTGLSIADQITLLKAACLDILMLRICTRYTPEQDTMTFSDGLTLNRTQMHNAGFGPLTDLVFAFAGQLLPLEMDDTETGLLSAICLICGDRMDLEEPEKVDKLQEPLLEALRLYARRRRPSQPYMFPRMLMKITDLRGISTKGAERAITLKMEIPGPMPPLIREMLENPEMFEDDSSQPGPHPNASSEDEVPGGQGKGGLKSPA
# In short: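 Transactivation of exogenous RARg-Gal4 fusion measured as reporter transcript induction after 24 h in transfected HepG2 cells. RNA reverse-transcribed, amplified, fluorescently labeled and resolved by capillary electrophoresis; increase relative to DMSO.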
# [9] = target: Retinoic acid receptor alpha (Homo sapiens) (UniProt P10276); experiment: ATG_RARa_TRANS: Attagene TRANS-FACTORIAL HepG2 Assay for human Retinoic Acid Receptor alpha (RARa) (AID 2283005)
# Retinoic acid receptor alpha (Homo sapiens), sequence (P10276 whole entry, looked up, the tested form may be a part): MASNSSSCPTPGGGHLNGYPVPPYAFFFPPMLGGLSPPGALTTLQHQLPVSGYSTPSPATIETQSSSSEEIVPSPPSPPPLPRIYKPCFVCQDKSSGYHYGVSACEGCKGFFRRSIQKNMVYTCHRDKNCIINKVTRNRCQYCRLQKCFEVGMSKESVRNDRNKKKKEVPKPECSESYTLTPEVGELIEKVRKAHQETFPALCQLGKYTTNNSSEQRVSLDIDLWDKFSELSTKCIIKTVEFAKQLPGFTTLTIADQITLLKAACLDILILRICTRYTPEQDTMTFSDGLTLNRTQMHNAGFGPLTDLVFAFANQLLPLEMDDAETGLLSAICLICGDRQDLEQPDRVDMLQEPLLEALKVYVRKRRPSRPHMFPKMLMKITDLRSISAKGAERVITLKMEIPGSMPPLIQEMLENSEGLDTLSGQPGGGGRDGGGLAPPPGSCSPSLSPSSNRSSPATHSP
# In short: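 Reporter transcripts, measured by RT-PCR with fluorescent labeling and capillary electrophoresis after 24 h dosing, reflect activity of an exogenous human RARa–GAL4 fusion in transiently transfected HepG2. Fitted for increase relative to DMSO.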
# [10] = target: human RAR-related Orphan Receptor beta (RORb), RORB (gene 6096) (UniProt Q92753); experiment: ATG_RORb_TRANS: Attagene TRANS-FACTORIAL HepG2 Assay for human RAR-related Orphan Receptor beta (RORb) (AID 2283010)
# human RAR-related Orphan Receptor beta (RORb), RORB (gene 6096), sequence (Q92753 whole entry, looked up, the tested form may be a part): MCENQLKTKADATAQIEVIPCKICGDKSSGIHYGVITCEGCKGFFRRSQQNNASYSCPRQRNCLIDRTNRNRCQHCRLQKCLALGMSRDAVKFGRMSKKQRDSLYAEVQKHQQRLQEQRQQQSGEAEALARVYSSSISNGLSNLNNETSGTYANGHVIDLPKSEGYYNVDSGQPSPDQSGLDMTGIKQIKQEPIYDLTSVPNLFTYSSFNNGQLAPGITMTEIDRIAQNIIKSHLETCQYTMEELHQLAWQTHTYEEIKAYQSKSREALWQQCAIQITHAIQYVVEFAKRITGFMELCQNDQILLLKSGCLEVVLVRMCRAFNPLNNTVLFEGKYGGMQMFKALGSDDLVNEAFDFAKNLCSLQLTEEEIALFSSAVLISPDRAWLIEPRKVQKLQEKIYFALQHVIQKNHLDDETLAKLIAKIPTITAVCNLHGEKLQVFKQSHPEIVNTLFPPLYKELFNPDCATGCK
# In short: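 Read-out is reporter mRNA induction, quantified by RT-PCR with fluorescent capillary electrophoresis, 24 h post-dose in transiently transfected HepG2 expressing exogenous NR-Gal4 chimera. Activity fitted upward versus DMSO.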
smiles,measurement,setting,value
Clc1cc(Cl)c2c(c1)N=C1CCCCCN1C2,outcome,[1],inactive
same,outcome,[2],inactive
same,outcome,[3],inactive
same,outcome,[4],inactive
same,outcome,[5],inactive
same,AC50,[6],16.1 µM (active)
same,AC50,[7],20.2 µM (active)
same,outcome,[8],inactive
O=C1CCC(C2CCCCC2)CC1,outcome,[1],inactive
same,outcome,[2],inactive
same,outcome,[3],inactive
same,outcome,[4],inactive
same,outcome,[9],inactive
same,outcome,[5],inactive
same,AC50,[6],27.6 µM (active) [middle of 4 runs]
same,outcome,[10],inactive
Cc1occc1C(=O)Nc1ccc(C(=O)N2CCC(F)(F)/C(=C\C(=O)N3CCC(N4CCCCC4)CC3)c3ccccc32)cc1,AC50,[1],53 µM (active)
same,outcome,[3],inactive
same,outcome,[5],inactive
same,AC50,[6],59.6 µM (active)
same,AC50,[7],25.5 µM (active)
Cc1cccc2ccccc12,outcome,[1],inactive
same,outcome,[2],inactive
same,outcome,[3],inactive
same,outcome,[9],inactive
same,outcome,[5],inactive
same,outcome,[6],inactive
same,outcome,[7],inactive
same,outcome,[8],inactive
same,outcome,[10],inactive
CC1=CC(=O)/C(=C(/C)O)C(=O)O1,outcome,[1],inactive
same,outcome,[2],inactive
same,outcome,[3],inactive
same,outcome,[4],inactive
same,outcome,[5],inactive
same,outcome,[10],inactive
COc1cc(C(=O)NC2CCN(C)CC2)ccc1Nc1ncc2c(n1)N(C1CCCC1)CC(F)(F)C(=O)N2C,outcome,[1],inactive
same,AC50,[2],3.45 µM (active)
same,outcome,[3],inactive
same,AC50,[5],3.69 µM (active)
same,outcome,[6],inactive
same,outcome,[7],inactive
same,outcome,[10],inactive
CC(O)CC(C)(C)O (stereo unspecified),outcome,[1],inactive
same,outcome,[3],inactive
same,outcome,[4],inactive
same,outcome,[9],inactive
same,outcome,[5],inactive
same,outcome,[6],inactive
same,outcome,[7],inactive
same,outcome,[8],inactive
same,outcome,[10],inactive
CCCCCc1ccc(N)cc1,outcome,[1],inactive
same,outcome,[2],inactive
same,outcome,[3],inactive
same,AC50,[5],6.3 µM (active)
same,AC50,[6],100 µM (active) and 34 µM (active)
same,outcome,[6],inactive
same,outcome,[7],inactive
O=C(O)c1ccccc1C(=O)OCc1ccccc1,outcome,[1],inactive
same,outcome,[3],inactive
same,outcome,[9],inactive
same,outcome,[5],inactive
same,outcome,[6],inactive
same,outcome,[7],inactive
CN(C)C(=O)C1(N2CCCCC2)CCN(CC[C@@]2(c3ccc(Cl)c(Cl)c3)CN(C(=O)c3ccccc3)CCO2)CC1,outcome,[1],inactive
same,outcome,[2],inactive
same,AC50,[3],36.8 µM (active)
same,AC50,[5],6.91 µM (active)
same,outcome,[7],inactive
COc1ccc2cc(S(=O)(=O)N[C@H](CC(=O)N[C@H](Cc3ccc(CN4[C@H](C)CCC[C@@H]4C)cc3)C(=O)N(C)C(C)C)c3ccc4c(c3)OCO4)ccc2c1,outcome,[1],inactive
same,outcome,[3],inactive
same,AC50,[5],22 µM (active)
same,outcome,[6],inactive
same,outcome,[7],inactive
Cc1c2ccccc2c(C)c2c1ccc1ccccc12,AC50,[1],148 µM (active)
same,AC50,[2],100 µM (active)
same,outcome,[3],inactive
same,outcome,[9],inactive
same,AC50,[5],10.4 µM (active)
same,AC50,[6],24.1 µM (active)
same,AC50,[7],2.57 µM (active)
same,outcome,[8],inactive
CCCCCCCCOC(=O)c1cc(O)c(O)c(O)c1,AC50,[1],33.4 µM (active)
same,AC50,[2],39.7 µM (active)
same,AC50,[3],35.5 µM (active)
same,outcome,[4],inactive
same,AC50,[5],17 µM (active)
same,AC50,[6],39.8 µM (active)
same,AC50,[7],6.39 µM (active)
same,outcome,[8],inactive
same,outcome,[10],inactive
CC(C)(C)c1cc(/C=C2\SC(N)=NC2=O)cc(C(C)(C)C)c1O,outcome,[1],inactive
same,outcome,[2],inactive
same,AC50,[3],31.7 µM (active)
same,outcome,[4],inactive
same,outcome,[9],inactive
same,AC50,[5],13.4 µM (active)
same,AC50,[6],6.79 µM (active)
same,AC50,[7],4.17 µM (active)
same,outcome,[8],inactive
CN(C[C@@H](CC[N+]12CCC(C3CCCCC3)(CC1)CC2)c1ccc(Cl)c(Cl)c1)C(=O)c1cc(C(F)(F)F)cc(C(F)(F)F)c1,outcome,[1],inactive
same,outcome,[2],inactive
same,AC50,[3],39 µM (active)
same,AC50,[5],12.9 µM (active)
same,outcome,[7],inactive
same,outcome,[8],inactive
same,outcome,[10],inactive
Cc1ccc(C(C)C)cc1,outcome,[1],inactive
same,outcome,[2],inactive
same,outcome,[3],inactive
same,outcome,[4],inactive
same,outcome,[5],inactive
same,outcome,[7],inactive
OC12N=C(c3ccccc3)SC1Cc1cc(Cl)ccc12 (stereo unspecified),outcome,[1],inactive
same,outcome,[2],inactive
same,outcome,[3],inactive
same,AC50,[5],31.5 µM (active)
same,AC50,[6],0.03 µM (active)
same,AC50,[7],2.41 µM (active)
same,outcome,[10],inactive
